Measured values as given in PubChem BioAssay AID488777 (Sanford-Burnham Center for Chemical Genomics, 2010).
Activity calls are given as the source filed them. The rule behind the calls is not given here.

Assay: assay artefact check, AlphaScreen readout interference – biochemical, artefact control for SUMOylation inhibitor project, SAR follow-up (AID 488777)
Conditions: purified counter-screen enzymes, TR-FRET, 60 min

| SMILES | IC50 |
| --- | --- |
| COC(=O)C=C(NC(CO)(CO)CO)C(=O)OC | > 100 µM (inactive) |
| CCCC1=NN(c2ccc(C(=O)O)cc2)C(=O)/C1=C/c1ccc(OCc2ccccc2)cc1 | 16.4 µM (active) |
| COC(=O)[C@@H]1C2CCC([C@@H](Cc3ccccc3)Nc3ccccc3)(O2)[C@@H]1C(=O)OC (stereo not given in full) | > 100 µM (inactive) |
| CCCC1=NN(c2ccccc2)C(=O)/C1=C/c1ccc(OCc2ccc(C(=O)OC)cc2)cc1 | > 100 µM (inactive) |
| CCCCn1c(N)c(S(=O)(=O)c2ccc(C)cc2)c2nc3ccccc3nc21 | > 100 µM (inactive) |
| CCCCn1c(NC(=O)c2ccc(F)cc2)c(C#N)c2nc3ccccc3nc21 | 65.3 µM (active) |
| COC(=O)C1=C(C(=O)O)C2C=CC1([C@@H](Cc1ccccc1)Nc1ccccc1)O2 (stereo not given in full) | > 100 µM (inactive) |
| CCCCn1c(NC(=O)c2ccc(F)cc2)c(S(=O)(=O)c2ccc(C)cc2)c2nc3ccccc3nc21 | > 100 µM (inactive) |
| CCC[C@H](Nc1ccccc1)C12C=CC(O1)C(C(=O)OC)=C2C(=O)OC (stereo not given in full) | > 100 µM (inactive) |
| CCCCn1c(NC(=O)c2ccco2)c(C#N)c2nc3ccccc3nc21 | > 100 µM (inactive) |
| CCCCn1c(N)c(C#N)c2nc3ccccc3nc21 | > 100 µM (inactive) |
| COC(=O)C1=C(C(=O)OC)C2([C@@H](Cc3ccc(OC)cc3)Nc3ccccc3)C=CC1O2 (stereo not given in full) | > 100 µM (inactive) |
| CCCCn1c(NC(=O)c2cccc(Cl)c2)c(C#N)c2nc3ccccc3nc21 | > 100 µM (inactive) |
| CCCC1=NN(c2ccc(C(=O)O)cc2)C(=O)/C1=C/c1ccc(O)cc1 | > 100 µM (inactive) |
| C=C[C@H](Nc1ccccc1)C12C=CC(O1)C(C(=O)OC)=C2C(=O)OC (stereo not given in full) | > 100 µM (inactive) |
| CCCCn1c(NC(C)=O)c(C#N)c2nc3ccccc3nc21 | > 100 µM (inactive) |
| C=C[C@@H](Nc1ccccc1)C12C=CC(O1)C(C(=O)OC)=C2C(=O)OC (stereo not given in full) | > 100 µM (inactive) |
| N#Cc1c(NC(=O)c2ccccc2Cl)n(Cc2ccccc2)c2nc3ccccc3nc12 | > 100 µM (inactive) |
| COC(=O)C1=C(C(=O)OC)C2(C(Cc3ccc(F)cc3)Nc3ccccc3)C=CC1O2 (stereo not given) | > 100 µM (inactive) |
| C=CCn1c(NC(=O)c2ccccc2Cl)c(C#N)c2nc3ccccc3nc21 | > 100 µM (inactive) |
